# Measured values from PubChem BioAssay.
# The source made the active and inactive calls. Unless noted, the rule behind the calls is not given here.
# How the values were obtained:
# [1] = tested on: Wnt5a (protein binding on small-molecule microarray); experiment: small molecules binding Wnt5a protein – biophysical, small-molecule microarray, 635/667 nm fluorescence, primary screen (AID 1142); conditions: 635 nm fluorescence, higher = more signal;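 note: fluorescence read at 667 nm with signal to noise per printed feature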
# [2] = ATP-based viability of Huh7 replicon cells – cell-based, CellTiter-Glo luminescence, basal, 48 h, cytotoxicity control for HCV replication inhibitor project, primary screen (AID 1143); conditions: higher = more signal, called active from +8 up or from −8 down;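 note: Huh7 hepatoma cells carrying a hepatitis C replication reporter with no stimulus; test concentration not given here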
# [3] = Pseudomonas biofilm growth suppression – PAO1 strain, BacTiter-Glo luminescence, LB-PBS, primary screen (AID 1144); conditions: P. aeruginosa PAO1 biofilm, 12 h, higher = more signal
# [4] = basal CRE-LacZ reporter activity in PC12 – cell-based, unstimulated, primary screen (AID 1145); conditions: no forskolin, luminescence, 4.5 h, higher = more signal, called active from +8 up or from −8 down
# [5] = forskolin-driven CRE-LacZ activity in PC12 – cell-based, CRE-LacZ reporter, forskolin-stimulated, primary screen (AID 1146); conditions: luminescence, 4.5 h, higher = more signal, called active from +8 up or from −8 down;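 note: PC12 cells with 6xCRE LacZ reporter stimulated by forskolin 10 µM; beta-galactosidase reporter signal reflecting CREB driven transcription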
# [6] = target: Streptavidin (Streptomyces avidinii) (UniProt P22629); experiment: compounds binding control protein streptavidin – biophysical, small-molecule microarray, 635/667 nm fluorescence, artefact control for SMM compound annotation, primary screen (AID 1147); conditions: higher = more signal;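 note: signal reflects streptavidin binding to arrayed compounds as a control protein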
# [7] = probe aInhba binding on compound microarray – biochemical, small-molecule microarray, 635/667 nm fluorescence, primary screen (AID 1148); conditions: higher = more signal;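 note: score merges 667nm spot fluorescence with signal-to-noise for antibody binding to printed compounds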
# Torsin-1A (Homo sapiens) [8] = target: Torsin-1A (Homo sapiens) (UniProt O14656); experiment: TOR1A wild-type binding on microarray – cell lysate, small-molecule microarray, lysate, 635/667 nm, primary screen (AID 1149); conditions: COS7 hTOR1A-WT lysate, 635 nm fluorescence, higher = more signal
# Torsin-1A (Homo sapiens) [9] = target: Torsin-1A (Homo sapiens) (UniProt O14656); experiment: torsin A mutant lysate binding on microarrays – cell lysate, small-molecule microarray, COS7 lysate, 635/667 nm fluorescence, primary screen (AID 1150); conditions: COS7 hTOR1A mutant lysate, 635 nm fluorescence, higher = more signal;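 note: score pools 667 nm emission and signal to noise measuring lysate protein binding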
# [10] = tested on: Sonic hedgehog protein (Shh); experiment: Sonic hedgehog microarray binding compounds – biochemical, small-molecule microarray, 635/667 nm fluorescence, primary screen (AID 1151); conditions: 635 nm fluorescence, higher = more signal;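 note: Shh protein binding to compounds spotted on small-molecule microarray slides; score combines spot fluorescence intensity with signal-to-noise across triplicate slides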
# Sequence of Torsin-1A (Homo sapiens) (O14656 whole entry, looked up): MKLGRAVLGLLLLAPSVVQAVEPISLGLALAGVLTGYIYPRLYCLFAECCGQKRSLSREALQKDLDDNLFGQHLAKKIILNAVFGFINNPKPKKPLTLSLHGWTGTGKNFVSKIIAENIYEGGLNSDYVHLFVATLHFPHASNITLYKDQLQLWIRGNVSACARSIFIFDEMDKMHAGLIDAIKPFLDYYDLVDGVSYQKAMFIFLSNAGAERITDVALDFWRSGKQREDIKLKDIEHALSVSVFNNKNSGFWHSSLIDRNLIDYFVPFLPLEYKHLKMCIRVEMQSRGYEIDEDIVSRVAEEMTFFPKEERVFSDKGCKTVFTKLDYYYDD
# Sequence of Streptavidin (Streptomyces avidinii) (P22629 whole entry, looked up): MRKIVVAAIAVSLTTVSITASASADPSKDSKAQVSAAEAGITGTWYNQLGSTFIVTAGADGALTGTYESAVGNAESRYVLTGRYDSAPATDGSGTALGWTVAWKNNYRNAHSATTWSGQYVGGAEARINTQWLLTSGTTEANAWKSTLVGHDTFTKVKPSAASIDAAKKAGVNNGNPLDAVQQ
Structure (SMILES),composite z-score [1],z-score [2],z-score [3],z-score [4],z-score [5],composite z-score [6],composite z-score [7],composite z-score (Torsin-1A (Homo sapiens) [8]),composite z-score (Torsin-1A (Homo sapiens) [9]),composite z-score [10]
Cc1ccc(S[C@]2(C(=O)NCCN3CCOCC3)CC(=O)N(Cc3ccccc3)[C@@H]2c2ccc(CO)cc2I)cc1,0.0376,-5.17 (inactive),-0.779 (inactive),-0.114 (inactive),1.8 (inactive),-0.755,-0.0719,-1.46,0.59,-0.685
O=C1O[C@H](c2ccccc2)[C@H](c2ccccc2)N2[C@H]1[C@@H](C(=O)O)[C@]1(C(=O)Nc3ccc(C#CC4=CCCCC4)cc31)[C@H]2c1ccccc1OCCO,1.02,-4.67 (inactive),-0.177 (inactive),17.1 (active),26.1 (active),1.97,0.17,0.849,0.516,0.892
CN1C(=O)[C@]2(Cc3ccccc3)N=C(c3ccc(OCCCO)cc3)O[C@@H]2c2ccccc21,0.928,-4.61 (inactive),-1 (inactive),0.456 (inactive),-1.12 (inactive),0.0004,0.112,0.428,0.628,1.15
COc1ccc([Si](C)(C)[C@H]2[C@H](CC(=O)N3Cc4ccccc4C[C@H]3CO)O[C@@]3(C(=O)N(Cc4ccc(N5CCC5=O)cc4)c4ccccc43)[C@@H]2C)cc1,0.66,-6.48 (inactive),0.522 (inactive),0.656 (inactive),-0.317 (inactive),0.679,0.256,1.27,0.574,1.85
O=C1C2C=CC(C(O)c3ccc(F)cc3)N(Nc3ccccc3F)C2C(=O)N1c1ccccc1 (stereo not given),-0.0864,0.486 (inactive),-0.746 (inactive),0.433 (inactive),1.53 (inactive),0.59,0.254,0.0654,0.845,-0.166
CCOC(=O)C[C@H]1[C@H](OC(=O)Cc2ccc3c(c2)OCO3)[C@@H](NC(=O)c2ccc(-c3ccccc3)cc2)c2cc(OCCCO)ccc2N1C(=O)Cc1ccc(OC)cc1,0.267,-0.921 (inactive),-0.304 (inactive),6.24 (inactive),0.0489 (inactive),0.0687,-0.0754,0.0816,0.394,0.965
COc1ccc(C#Cc2ccc3c(c2)[C@]2(C(=O)N3)[C@H](c3ccccc3OCCO)N3[C@H](c4ccccc4)[C@H](c4ccccc4)OC(=O)[C@H]3[C@@H]2C(=O)O)cc1,0.535,-4.91 (inactive),-1.66 (inactive),-1.16 (inactive),4.03 (inactive),1.45,0.909,0.498,0.659,2.06
C[C@]1(C(=O)NC2CC2)c2ccccc2C(=O)N(Cc2cc(C(F)(F)F)cc(C(F)(F)F)c2)[C@H]1c1ccc(CO)cc1,0.46,-1.38 (inactive),0.501 (inactive),-0.825 (inactive),-1.25 (inactive),0.0956,0.225,0.372,0.329,-0.0874
O=C1O[C@@H](c2ccccc2)[C@@H](c2ccccc2)N2[C@@H](c3ccc(OCCO)cc3)[C@]3(C(=O)Nc4ccccc43)[C@@H](C(=O)NC[C@H](O)c3ccccc3)[C@H]12,0.0635,-1.19 (inactive),-0.388 (inactive),-0.606 (inactive),2.97 (inactive),0.146,0.0561,0.437,0.14,0.95
C#CCN(CC=C(C)C)[C@H](CO)c1ccccc1,-0.0366,-4.16 (inactive),-0.215 (inactive),-0.153 (inactive),0.979 (inactive),0.0089,-0.0719,0.247,1.08,0.0568
NCCCCCNC(=O)[C@@H]1C[C@@H]2C(=O)NCC(=O)N2[C@@H]1c1ccc(O)cc1,0.892,0.104 (inactive),-0.735 (inactive),0.557 (inactive),0.467 (inactive),1.2,-0.0963,1.06,0.682,2.06
CS(=O)(=O)CCOC(=O)C1=CC(CCCO)=CC(c2ccc(CN3CCCC3)cc2)N(Cc2cc3c(cc2Br)OCO3)C=C1C(=O)OCCS(C)(=O)=O (stereo not given),0.592,-0.277 (inactive),0.814 (inactive),4.06 (inactive),-1.45 (inactive),1.5,0.229,2.09,2.13,0.404
COC(=O)[C@@]1(Cc2ccc(F)cc2)[C@H]2c3cc(C(=O)N(C)C)n(CC4CC4)c3C[C@H]2CN1C(=O)c1ccccc1,1.96,-2.68 (inactive),0.163 (inactive),1.54 (inactive),0.581 (inactive),1.79,1.56,-0.532,0.224,-1.04
CCCCC(O)C1C=CC2C(=O)N(c3ccccc3)C(=O)C2N1Nc1ccccc1F (stereo not given),0.182,0.615 (inactive),-0.571 (inactive),-0.143 (inactive),0.569 (inactive),2.09,0.297,0.31,0.129,-0.0688
C=C(C)C1C(=C)CN([C@H](CO)c2ccccc2)C1=O (stereo not given in full),-0.231,-0.677 (inactive),-0.65 (inactive),-0.141 (inactive),0.176 (inactive),-1.12,-0.103,-1.46,-0.821,1.28
O=C(O)[C@@]1(CCS(=O)(=O)c2ccccc2)COC(c2ccc(OCCCO)cc2)=N1,-0.142,0.122 (inactive),1.98 (inactive),-0.389 (inactive),-0.298 (inactive),-0.439,-0.108,-0.792,0.333,-1.03
CN1C(=O)C2C=CC(C(O)c3cccs3)N(Nc3ccccc3)C2C1=O (stereo not given),0.455,0.593 (inactive),-0.0101 (inactive),0.426 (inactive),0.711 (inactive),0.389,0.406,0.757,0.738,0.251
CC(C)C[C@@H]1NC(=O)[C@@H]2C[C@H](C(=O)NCCCCCN)[C@H](c3cccc(OCCO)c3)N2C1=O,0.794,-0.542 (inactive),-1.64 (inactive),0.0043 (inactive),0.442 (inactive),1.05,-0.0736,0.941,0.919,1.05
O=C1NC(=O)C2C1C=CC(C(O)c1ccccc1)N2Nc1ccc(Cl)cc1Cl (stereo not given),0.656,-2.84 (inactive),-1.4 (inactive),0.429 (inactive),-0.12 (inactive),2.01,0.225,1.01,1.4,1.68
CCOC(=O)C[C@H]1[C@H](OC(=O)c2cc3ccccc3oc2=O)[C@@H](NC(=O)C2CCCCC2)c2cc(OCCCO)ccc2N1C(=O)c1ccccc1,-0.0359,-3.06 (inactive),0.838 (inactive),11 (active),-1.65 (inactive),0.191,-0.0245,0.046,0.159,0.705
O=C(C1N=C(c2ccc(OCCCO)cc2)N(c2ccccc2)O1)N1CCOCC1 (stereo not given),0.427,-3.19 (inactive),-0.59 (inactive),0.185 (inactive),-0.472 (inactive),0.637,0.0947,0.652,0.219,0.476
COCCOC(=O)N1C(=O)[C@@]2(c3cc(C#CC4=CCCCC4)ccc31)[C@H](C(=O)N1CCc3cc(OC)c(OC)cc3C1)[C@H]1C(=O)O[C@H](c3ccccc3)[C@H](c3ccccc3)N1[C@@H]2c1ccc(OCCO)cc1,0.538,-0.571 (inactive),-0.259 (inactive),-0.475 (inactive),-0.381 (inactive),0.665,0.0649,0.304,0.295,1.38
CN(C)C(=O)[C@@]1(Cc2ccccc2)N=C(c2ccc(OCCCO)cc2)O[C@H]1c1ccccc1N=[N+]=[N-],0.762,-4.47 (inactive),-1.05 (inactive),0.115 (inactive),-2.09 (inactive),1.5,0.086,0.697,0.505,-0.346
COC(=O)[C@@]1(Cc2ccc(F)cc2)[C@H]2c3cc(C(=O)N(C)C)n(Cc4nc5ccccc5[nH]4)c3C[C@H]2CN1C(=O)c1ccccc1,0.507,-0.574 (inactive),0.528 (inactive),1.53 (inactive),0.678 (inactive),0.711,0.348,-0.806,0.484,-0.586
O=C(c1ccccc1)N1Cc2ccccc2[C@@H]2OC(c3ccc(OCCCO)cc3)=N[C@]2(Cc2ccccc2)C1=O,0.624,-3.55 (inactive),-0.554 (inactive),1.35 (inactive),0.715 (inactive),0.215,0.188,0.236,0.423,1.33
C=CCC(OC(C)=O)[C@@H]1[C@@H](N(Cc2ccc(-c3ccccc3)cc2)C(=O)Cc2ccc(F)cc2)c2cc(OCCCO)ccc2N1C(=O)c1ccc(-c2ccccc2)cc1 (stereo not given in full),-0.163,-1.13 (inactive),-0.757 (inactive),-1.23 (inactive),-0.0988 (inactive),0.711,-0.157,-0.628,-0.222,0.249
CCOC(=O)[C@H]1C/C=C/C[C@H](C(=O)OCC)C(=O)O[C@H]2[C@@H](OC)O[C@H](CO)[C@@H](OC(=O)Nc3ccc(C#N)cc3)[C@@H]2OC1=O,0.121,-6.66 (inactive),-2.89 (inactive),-1.29 (inactive),-1.66 (inactive),-0.576,-0.128,0.392,1.08,0.673
COc1ccc(C(O)C2C=CC3C(=O)NC(=O)C3N2Nc2ccccn2)c2ccccc12 (stereo not given),0.0373,1.04 (inactive),-0.507 (inactive),-0.133 (inactive),0.214 (inactive),-0.0105,-0.0791,0.239,-0.274,0.448
